The text below walks through data of ChEMBL document CHEMBL3988442, “University of Dundee, Small-Polar-MMV Screening Library” (2021).

The structures appear in SMILES notation. Among all 48,000 compounds or so, about 13,000 (27%) showed an effect of 50% or more. Some of the results follow.

In the assay the test system is Wolbachia pipientis. The experiment in a line: Anti-Wolbachia Cell-Based Screen. Format: functional. Also noted: scale not given: in the data most compounds retested in dose-response had high values. The note with it: 5 µM.
For the compound `Cc1cccc(C)c1OC1CN(Cc2cnn(C)c2)C1`, the “Percent Effect” value came out at -10.44%.

With `CCCN(C(=O)c1ocnc1C)C1CCCN(Cc2ccccc2)C1` (stereo not given), the “Percent Effect” value is -1.253%. The result for `CC(C(=O)Nc1ccc(N2CCCC2)nc1)n1ccnc1` (stereo not given) reads -0.9927%; that for `N#CC(Sc1nnnn1C1CCOCC1)C1CCCCC1` (stereo not given), 11.61%. Regarding `CCOC(CC)C(=O)NCc1ccnc(Oc2ccc(F)cc2)c1` (stereo not given), the “Percent Effect” value is reported as -12.82%. In the case of `CN(C)C(=O)CO[C@@H]1CN(Cc2ccccc2)[C@@H]2CCCO[C@@H]21` it was -2.745%; in that of `CC(C)=CCN1CCN(Cc2nccn2C)[C@H]2CS(=O)(=O)C[C@H]21`, 99.3%. The result for `Cc1nn(C)c(N2CCOCC2)c1CNCc1ccnn1C` reads 142.8%; that for `Cl.NC(CC1CCCC1)c1ccccc1` (stereo not given), -1.351%; that for `O=C(O)C(F)(F)F.c1coc(CN2CCn3c(COCC4CC4)nnc3C2)c1`, -16.88%. As for `c1ccc(-c2nc(CN3CCn4c(nnc4C4CC4)C3)no2)cc1`, the “Percent Effect” value is given as -9.405%. In the case of `CC(C)N1CCC(NC(=O)NCc2cccnc2)C1` (stereo not given), the “Percent Effect” value is listed as -0.2987%. For the compound `COc1c(C)cnc(CN(C)C(=O)c2ccccn2)c1C`, the “Percent Effect” value is 13.08%. In the case of `NC(=O)C1CN(Cc2c[nH]cn2)CCN(C2CCOCC2)C1` (stereo not given) it was -9.995%; in that of `CCC(=O)N1CC[C@H]2[C@H](C[C@@H](CN3CCCC3)N2c2nccs2)C1.O=C(O)C(F)(F)F.O=C(O)C(F)(F)F`, 104%; in that of `CC(C)(C)NC(=O)NC(=O)COc1nc(C(C)(C)C)no1`, -2.31%.

As for `CCN(CCCN1CCOCC1)C(=O)c1cnn(CC)c1`, the “Percent Effect” value is -6.092%. Regarding `COc1ccc(CCNC(=O)Nc2cc(C)nn2C)cc1`, the “Percent Effect” value is -34.88%. The result for `Nc1ncc(C(=O)N2CCC(O)(CO)CC2)c(-c2ccccc2)n1` reads -11.61%. On to `CCc1cnc(C)nc1NCCSc1nnc(C)n1CC`, for which the “Percent Effect” value was determined as -6.357%. The result for `Cc1nn(C)c(N2CCOCC2)c1CNCc1nccs1` reads -7.203%. Regarding `CN(C)Cc1cnc2n1CCN(C(=O)NCc1ccccc1)CC2.O=C(O)C(F)(F)F`, the “Percent Effect” value was -3.612%. The result for `O=C(O)C(F)(F)F.O=S(=O)(c1cccs1)N1CCCn2cnc(CN3CCCC3)c2C1` reads -2.227%; that for `CCN1CC(CN(C)Cc2nc(-c3ccc(F)cc3F)oc2C)CC1=O` (stereo not given), 223.2%; that for `CC(=O)N1CCN(Cc2cccc3c2sc2ccccc23)CC(O)C1` (stereo not given), -0.8612%. The result for `O=C(O)C(F)(F)F.O=C(c1ccoc1)N1CCC2(CC1)COC(COc1ccccn1)C2` (stereo not given) reads 19.26%; that for `CCNC(=O)Cc1ccc(NC(=O)NC(CC)CC)cc1`, 3.76%; that for `COc1ncccc1CNCc1c(C)nn(C)c1N(C)C`, 96.94%.

`CC(=O)N[C@@H]1CN(C2CCN(c3cccc(C)c3C)CC2)C[C@H]1C(C)C`: the “Percent Effect” value is listed as -7.453%.

Take `Cc1nn(CC(=O)N2CCC3(CN(C)C(=O)O3)C2)c(=O)c2ccccc12` (stereo not given): the “Percent Effect” value was 94.98%. In the case of `Cc1ccn(CCC(=O)N2CCOC(c3nc(-c4cccs4)no3)C2)n1` (stereo not given) it was -6.468%; in that of `Cc1ncc2c(n1)CCN(Cc1nc3ccccc3o1)C2`, 7.952%. On to `CCSc1ccccc1C(=O)NCCn1nc(-n2cncn2)ccc1=O`, for which the “Percent Effect” value amounted to 112%. In the case of `CN(C)C(=O)NC1COC2(CCN(Cc3ccc(N(C)C)cc3)CC2)C1` (stereo not given) it was 6.702%. As to `CC(C)N1CCC(CC(=O)N2CCC(C(O)c3nccn3C)CC2)CC1` (stereo not given), the “Percent Effect” value came out at 112.6%. In the case of `Cc1cnn(CCC(=O)NS(=O)(=O)N2CCCc3ccccc32)c1` it was 4.859%; in that of `Cc1cc(C(=O)N2CCCC(c3nccn3Cc3ccncc3)C2)no1` (stereo not given), 10.63%. In the case of `Cc1cccc(CN2C[C@@H]3CN(C(=O)C4CCOC4)C[C@@H]3C2=O)c1` (stereo not given in full) it was 100.9%; in that of `CN(C)S(=O)(=O)N1CCC(OCCCc2ccccc2)C1` (stereo not given), -12.64%; in that of `Cc1ncsc1C(=O)NC1CCN(c2ncccc2C#N)CC1`, 3.03%.

`CNC(=O)COc1c(F)cc(Br)cc1C(C)=O`: the “Percent Effect” value was 112.4%. In the case of `Cc1ncc(CC(=O)N2CCC(N3C[C@@H](C)O[C@@H](C)C3)CC2)c(=O)[nH]1` it was -13.09%; in that of `COCc1noc(-c2ccc(N(C)Cc3c(C)n[nH]c3C)nc2)n1`, -8.806%.

In the case of `Cn1cccc1C(=O)N1CC2(CCN(C(=O)c3cccnc3)C2)C1.O=C(O)C(F)(F)F`, the “Percent Effect” value is listed as 98.8%.

Turning to `O=C(Cc1cccc(F)c1)NCCNCc1cccnc1`, the “Percent Effect” value stood at 96.05%. Turning to `CCC(C)N(Cc1sccc1C)C(=O)c1cnc[nH]1` (stereo not given), the “Percent Effect” value was determined as 112.1%. In the case of `CNC(=O)[C@@]12CCC3(CCN(S(C)(=O)=O)CC3)[C@@H]1CN(S(C)(=O)=O)C2` it was 14.17%; in that of `CCCc1n[nH]c(C2CN(CCn3cccn3)CCO2)n1` (stereo not given), -0.7272%; in that of `N#Cc1ccc(S(=O)(=O)N2CC(CC(=O)O)c3ccccc32)cc1` (stereo not given), -12.53%. The result for `CS(=O)(=O)N[C@@H]1CCN(Cc2cccs2)[C@H]1Cc1cccnc1` reads -19.82%; that for `Fc1cccnc1Oc1cc(F)c(CN2CCCC2)c(F)c1`, 105.5%. Turning to `CCc1noc(C2CCCCN2C(=O)c2ccoc2C)n1` (stereo not given), the “Percent Effect” value was 16.06%. As to `CN(C)c1cc(C(=O)N2CCN(c3cnccn3)CC2)ccn1`, the “Percent Effect” value is -5.802%.

Consider `Cc1cnn(CCC(=O)N2CCCN(c3cccnn3)CC2)c1`, for which the “Percent Effect” value was determined as 7.961%.

For `O=C1N(Cc2ccccc2)C[C@H]2CN(Cc3ccccc3Cl)CCN12`, the “Percent Effect” value was -1.651%. On to `Cc1nc(CNc2ncc(Br)cn2)n[nH]1`, for which the “Percent Effect” value was -4.306%. `CN1CCN2CCN(Cc3cnc(NCc4ccccc4)nc3)CC2C1` (stereo not given): the “Percent Effect” value amounted to 2.574%. Take `CCN1CC(Oc2ccc(Cl)cc2)=NC(SCC(=O)c2ccccc2)=N1`: the “Percent Effect” value is on record as 3.791%. On to `O=C(O)C(F)(F)F.O=C(c1ccc2[nH]ccc2c1)N1CC[C@@H]2CN(CC3CC3)CCO[C@@H]2C1`, for which the “Percent Effect” value was -56.17%. `CCCN1CCCN(c2ncccc2C(=O)N2CCCCC2)CC1`: the “Percent Effect” value is given as 6.513%. Turning to `CCCS(=O)(=O)NC(=O)c1ccc(-n2nc(C)cc2C)cc1`, the “Percent Effect” value is -12.15%. As to `CC(C)NCC1(O)CCCN(CCC2CCCCC2)C1=O` (stereo not given), the “Percent Effect” value is reported as -46.74%. In the case of `CCc1cc(N2C[C@H](C3CC3)[C@@H](N)C2)nc(N2CCCC2)n1` it was 13.06%. As to `CC(C)(C)CN[C@@H]1CO[C@H](CNC(=O)C2CCCC2)[C@H]1O`, the “Percent Effect” value was -14.33%. The result for `CC(=O)N1CC[C@@]2(O)CCCC[C@H]2[C@@H]1c1ccc2c(c1)OCO2` reads 121.2%; that for `CN(C)C(=O)N1CCN(C)c2ncccc2C1`, 5.475%; that for `CCN1CC(C(=O)N2CCC(Oc3ccccc3Cl)CC2)CC1=O` (stereo not given), 19.99%.

As to `CCN(C)Cc1n[nH]c(=O)n1-c1ccc(C)c(C)c1`, the “Percent Effect” value is 100.3%. As to `CN(C)C[C@@H]1CCC[C@@H]2CN(c3cccnc3)C[C@@H]21.O=C(O)C(F)(F)F`, the “Percent Effect” value is given as 5.573%. As to `CC(=O)N1CCN(C(=O)C[C@@H]2C[C@@H](C(C)C)[C@H](CC#N)C=C2C)CC1`, the “Percent Effect” value was found to be 4.574%. In the case of `CC(C)(C)Cc1nnc(NCc2cccc(C#N)c2)o1`, the “Percent Effect” value is recorded as -57.27%. Take `Cc1cc(S(=O)(=O)NCC(C)(C)N)c(F)cc1F.Cl`: the “Percent Effect” value is on record as 106.9%. For the compound `Cc1cc(CC(=O)NC2CCCN(c3ccccc3Cl)C2=O)n[nH]1` (stereo not given), the “Percent Effect” value was 103.5%. Consider `Cc1cc(NCc2ccc(N3CCNC(=O)C3)cc2)nc(C)n1`, for which the “Percent Effect” value is reported as 3.077%. In the case of `NC(=O)N1CCCN(CCCSCc2ccccc2)CC1` it was -22.93%; in that of `CCc1cnc(N2C[C@H]3C[C@H](C(=O)NC4CCC4)[C@@H](C2)O3)nc1`, -0.2357%.

As for `CCc1nc2c(c(NCc3nc(-c4cccnc4)no3)n1)CCNCC2`, the “Percent Effect” value is reported as -4.803%. The result for `O=C(Nc1ccccc1)N1C(CN2CCOCC2)[C@]2(O)CC[C@H]1CC2` (stereo not given in full) reads 91.52%; that for `NC(=O)c1ccc(CN2CCCC(N3CCCC3)C2)cc1` (stereo not given), -7.606%.

Consider `CN1C(=O)CO[C@H](c2ccc(NC(=O)NC(C)(C)C)cc2)[C@H]1CO`, for which the “Percent Effect” value is -13.32%. In the case of `COC(=O)c1cccc(C(=O)N2CCN(c3cc(C)ccc3C)CC2)n1` it was 123.5%; in that of `COc1ccc(C(=O)N2CCC(Nc3cccnn3)CC2)cn1`, 104%.

Regarding `Cc1ccc(N(CCC#N)C(=O)CCc2cccnc2)cc1C`, the “Percent Effect” value turned out to be 98.05%.

For `CCNC(=O)N1CCN(C(=O)c2cc(Cl)cc3cccnc23)CC1`, the “Percent Effect” value is on record as -12.31%.

For `CCc1nnsc1C(=O)N1CCCN(Cc2nccn2C)CC1`, the “Percent Effect” value is on record as -3.239%. The result for `CCN(CCc1nccs1)C(=O)c1ccco1` reads -4.795%. The result for `CCC(C)N1CCc2nc(N3CCCC3)nc(NC(C)C)c2C1` (stereo not given) reads 120.2%; that for `CCC(C)(CC(=O)OC)NCc1nc(C)no1` (stereo not given), -15.67%.

Consider `Cc1cc(C(C)(O)CNC(=O)C2(C)CCCC2)c(C)o1` (stereo not given), for which the “Percent Effect” value was -0.4765%.

As to `COCCN1CCC(CNc2cnc3ccccc3n2)CC1`, the “Percent Effect” value is -17.24%.

On to `CCN(CC)C(=O)CSc1nc2c(cnn2CCO)c(=O)[nH]1`, for which the “Percent Effect” value is on record as 123.9%. Regarding `Cn1cnc(S(=O)(=O)NCC2(O)CCc3ccccc32)c1` (stereo not given), the “Percent Effect” value is given as -54.8%. In the case of `CC(=O)N1N=C(c2ccco2)OC1C(=O)NCC(C)C` (stereo not given) it was 108.9%. In the case of `CC(C)Oc1ccccc1OCCN1C(=O)CCNC1=O` it was 102.7%; in that of `COc1ccc(C)cc1CCNS(C)(=O)=O`, 4.512%; in that of `CC(C)CN1CCN(Cc2nc3c(s2)CCCC3)[C@H]2CS(=O)(=O)C[C@H]21`, -7.173%. In the case of `CC(=O)c1c(F)cccc1N1CCC(NS(=O)(=O)c2ccccc2)CC1` it was -17.75%; in that of `N#Cc1ccc(OC2CCN(C(=O)c3ccc(Br)o3)CC2)nc1`, 22.17%; in that of `Cc1ccc(F)cc1S(=O)(=O)N(C)CC(N)=O`, 2.56%. In the case of `Fc1ccc(N2CCCN(c3ccc(Cn4ccnc4)cn3)CC2)cc1`, the “Percent Effect” value came to 119.2%. The result for `O=C(C1CC=CC1)N1CC[C@@H]2O[C@H](COCC3CCOCC3)CC[C@@H]21` reads 2.259%; that for `CC(C(=O)Nc1ccc(N2CCCCC2)nc1)n1ccnc1` (stereo not given), 105.1%; that for `CCOCCCNC(=O)N(C)Cc1ccc(SC)c(OC)c1`, 10.44%. Turning to `Cc1cccc(-c2nc(CN3CCOCS3(=O)=O)c(C)o2)c1`, the “Percent Effect” value is given as 4.701%. For the compound `N#Cc1ccc(CNC(=O)NC2CCCN(c3ncccn3)C2)cc1` (stereo not given), the “Percent Effect” value is recorded as 10.08%.
